Measured values from the supplement of paper PMC4466140.

What follows are binders tested against CaNbp2 (assay: SPOT peptide array binding signal intensity (averaged, normalized) (arbitrary units (background-subtracted, floor 0; scale differs between SH3 domains)); higher = stronger binding of the SH3 domain to the peptide).
Summary of the method: (§1)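 To measure binding, SH3 domains from four yeast species were fused to GST, expressed in E. coli BL21(DE3) and purified on glutathione Sepharose. Each domain was incubated at 10 μg/ml overnight at 4°C on cellulose membranes with synthetic 15-mer peptides whose cysteines were replaced by serines. Anti-GST antibody, an HRP anti-mouse secondary and luminol were used for detection, and images were quantified with Genespotter. Reported binding signal is normalized, background-subtracted spot intensity averaged over replicates, in arbitrary units that differ between domains.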
In the case of TPTSGPPLLPPRNTM, the “SPOT peptide array binding signal intensity” value is reported as 21.

These binders were tested against CaRvs167 in the same assay as above.
Summary of the method: as §1
With TPTSGPPLLPPRNTM the “SPOT peptide array binding signal intensity” value was 2460.

What follows are binders tested against CaRvs167-3 in the same assay as above.
Summary of the method: as §1
TPTSGPPLLPPRNTM was tested, and the “SPOT peptide array binding signal intensity” value was no more than 0.

Each binder was assayed against CaSho1 in the same assay as above.
Summary of the method: as §1
TPTSGPPLLPPRNTM was tested, and the “SPOT peptide array binding signal intensity” value was 5.5.

The binders below were run against CaSla1-D1-D2 in the same assay as above.
Summary of the method: as §1
With TPTSGPPLLPPRNTM the “SPOT peptide array binding signal intensity” value was 185.

The binders below were run against CaSla1-D3 in the same assay as above.
Summary of the method: as §1
With TPTSGPPLLPPRNTM the “SPOT peptide array binding signal intensity” value was 23.8.

What follows are binders tested against ScAbp1 in the same assay as above.
Summary of the method: as §1
With TPTSGPPLLPPRNTM the “SPOT peptide array binding signal intensity” value was no more than 0.

These binders were tested against ScBbc1 in the same assay as above.
Summary of the method: as §1
For TPTSGPPLLPPRNTM, the “SPOT peptide array binding signal intensity” value was 1.

What follows are binders tested against ScBem1-D1 in the same assay as above.
Summary of the method: as §1
With TPTSGPPLLPPRNTM the “SPOT peptide array binding signal intensity” value was no more than 0.

Each binder was assayed against ScBzz1-D1 in the same assay as above.
Summary of the method: as §1
For TPTSGPPLLPPRNTM, the “SPOT peptide array binding signal intensity” value was 3.

What follows are binders tested against ScBzz1-D2 in the same assay as above.
Summary of the method: as §1
With TPTSGPPLLPPRNTM the “SPOT peptide array binding signal intensity” value was no more than 0.

What follows are binders tested against ScCyk3 in the same assay as above.
Summary of the method: as §1
For TPTSGPPLLPPRNTM, the “SPOT peptide array binding signal intensity” value was 2.

Each binder was assayed against ScFus1 in the same assay as above.
Summary of the method: as §1
In the case of TPTSGPPLLPPRNTM, the “SPOT peptide array binding signal intensity” value is reported as no more than 0.

The binders below were run against ScHof1 in the same assay as above.
Summary of the method: as §1
For TPTSGPPLLPPRNTM, the “SPOT peptide array binding signal intensity” value was 8.

Each binder was assayed against ScHse1 in the same assay as above.
Summary of the method: as §1
For TPTSGPPLLPPRNTM, the “SPOT peptide array binding signal intensity” value was no more than 0.

These binders were tested against ScLsb1 in the same assay as above.
Summary of the method: as §1
For TPTSGPPLLPPRNTM, the “SPOT peptide array binding signal intensity” value was 1070.

What follows are binders tested against ScLsb2 in the same assay as above.
Summary of the method: as §1
With TPTSGPPLLPPRNTM the “SPOT peptide array binding signal intensity” value was 65.5.

Each binder was assayed against ScLsb3 in the same assay as above.
Summary of the method: as §1
For TPTSGPPLLPPRNTM, the “SPOT peptide array binding signal intensity” value was 6040.

The binders below were run against ScLsb4 in the same assay as above.
Summary of the method: as §1
In the case of TPTSGPPLLPPRNTM, the “SPOT peptide array binding signal intensity” value is reported as 6540.

These binders were tested against ScMyo3 in the same assay as above.
Summary of the method: as §1
For TPTSGPPLLPPRNTM, the “SPOT peptide array binding signal intensity” value was 538.

Each binder was assayed against ScMyo5 in the same assay as above.
Summary of the method: as §1
In the case of TPTSGPPLLPPRNTM, the “SPOT peptide array binding signal intensity” value is reported as 80.

The binders below were run against ScNbp2 in the same assay as above.
Summary of the method: as §1
In the case of TPTSGPPLLPPRNTM, the “SPOT peptide array binding signal intensity” value is reported as no more than 0.

Each binder was assayed against ScPex13 in the same assay as above.
Summary of the method: as §1
With TPTSGPPLLPPRNTM the “SPOT peptide array binding signal intensity” value was 1680.

Each binder was assayed against ScRvs167 in the same assay as above.
Summary of the method: as §1
With TPTSGPPLLPPRNTM the “SPOT peptide array binding signal intensity” value was 2570.

These binders were tested against ScSho1 in the same assay as above.
Summary of the method: as §1
TPTSGPPLLPPRNTM was tested, and the “SPOT peptide array binding signal intensity” value was 1.5.

The binders below were run against ScSla1-D1-D2 in the same assay as above.
Summary of the method: as §1
For TPTSGPPLLPPRNTM, the “SPOT peptide array binding signal intensity” value was 268.

Each binder was assayed against ScSla1-D3 in the same assay as above.
Summary of the method: as §1
In the case of TPTSGPPLLPPRNTM, the “SPOT peptide array binding signal intensity” value is reported as 51.5.

What follows are binders tested against SpAbp1-D1 in the same assay as above.
Summary of the method: as §1
TPTSGPPLLPPRNTM was tested, and the “SPOT peptide array binding signal intensity” value was 3.

What follows are binders tested against SpBbc1 in the same assay as above.
Summary of the method: as §1
In the case of TPTSGPPLLPPRNTM, the “SPOT peptide array binding signal intensity” value is reported as no more than 0.

The binders below were run against SpBzz1-D1 in the same assay as above.
Summary of the method: as §1
With TPTSGPPLLPPRNTM the “SPOT peptide array binding signal intensity” value was 176.

The binders below were run against SpBzz1-D2 in the same assay as above.
Summary of the method: as §1
For TPTSGPPLLPPRNTM, the “SPOT peptide array binding signal intensity” value was 1.

What follows are binders tested against SpCyk3 in the same assay as above.
Summary of the method: as §1
In the case of TPTSGPPLLPPRNTM, the “SPOT peptide array binding signal intensity” value is reported as 4.5.

The binders below were run against SpHof1 in the same assay as above.
Summary of the method: as §1
With TPTSGPPLLPPRNTM the “SPOT peptide array binding signal intensity” value was 12.5.

What follows are binders tested against SpHof1-2 in the same assay as above.
Summary of the method: as §1
For TPTSGPPLLPPRNTM, the “SPOT peptide array binding signal intensity” value was 19.

What follows are binders tested against SpHof1-3 in the same assay as above.
Summary of the method: as §1
TPTSGPPLLPPRNTM was tested, and the “SPOT peptide array binding signal intensity” value was 18.8.

These binders were tested against SpHse1 in the same assay as above.
Summary of the method: as §1
For TPTSGPPLLPPRNTM, the “SPOT peptide array binding signal intensity” value was 31.5.

The binders below were run against SpLsb1 in the same assay as above.
Summary of the method: as §1
For TPTSGPPLLPPRNTM, the “SPOT peptide array binding signal intensity” value was 1190.

These binders were tested against SpLsb4 in the same assay as above.
Summary of the method: as §1
For TPTSGPPLLPPRNTM, the “SPOT peptide array binding signal intensity” value was 6300.

The binders below were run against SpMyo1 in the same assay as above.
Summary of the method: as §1
For TPTSGPPLLPPRNTM, the “SPOT peptide array binding signal intensity” value was 156.

Each binder was assayed against SpNbp2 in the same assay as above.
Summary of the method: as §1
TPTSGPPLLPPRNTM was tested, and the “SPOT peptide array binding signal intensity” value was no more than 0.

The binders below were run against SpPex13 in the same assay as above.
Summary of the method: as §1
For TPTSGPPLLPPRNTM, the “SPOT peptide array binding signal intensity” value was 84.5.

Each binder was assayed against SpRvs167 in the same assay as above.
Summary of the method: as §1
In the case of TPTSGPPLLPPRNTM, the “SPOT peptide array binding signal intensity” value is reported as 2660.

These binders were tested against SpSla1-D1-D2 in the same assay as above.
Summary of the method: as §1
TPTSGPPLLPPRNTM was tested, and the “SPOT peptide array binding signal intensity” value was 3.

What follows are binders tested against SpSla1-D3 in the same assay as above.
Summary of the method: as §1
TPTSGPPLLPPRNTM was tested, and the “SPOT peptide array binding signal intensity” value was 4.5.
